This note sets out measurements from PubChem BioAssay (Tox21).

Where “and” joins values, the source holds several entries; their conditions need not be identical. Equal values may be shown once. Results filed as inconclusive are left out. Some structures have more than one record in an assay (separate samples or runs), and their calls can disagree. Calls of active or inactive are those of the source. Unless noted, the call rests on the fitted dose curve; in most records, active means well fitted curve in the direction sought with a large enough effect in the repeat runs; inconclusive means weak or mixed curves; inactive means no such curve, though single readings can be large; an effect the other way counts as inactive or inconclusive.

Assay [1] can be described thus: qHTS assay to identify small molecule agonists of the estrogen receptor alpha (ER-alpha) signaling pathway in the presence of an antagonist - cell viability counter screen (AID 1259386).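 Further: cells exposed to compounds for 22 h at 37 °C before the viability read; nearly all actives have a fitted effect of over 30% in size.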 Further: potency means the concentration at half of the fitted maximal effect. In a few lines:
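Cells are starved of estrogens for 5 days in charcoal-stripped serum, seeded for 24hr and co-treated with ICI-182,780 (10.0nM final) and test compounds. After 22hr at 37C, viability is read as CellTiter-Fluor fluorescence.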

Assay [2] concerns the target Progesterone receptor (Homo sapiens) (UniProt P06401). Description: qHTS assay to identify small molecule agonists of the progesterone receptor (PR) signaling pathway (AID 1346784; calls by dose curve; further: nearly all actives have a fitted effect of over 30% in size). In a few lines:
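Fluorescence from LiveBLAzer B/G FRET substrate cleavage (2 hr, RT) reported PR activation in PR-UAS-bla HEK 293T cells treated 16 hr at 37C/5% CO2 with compounds; medium contained 2% charcoal-stripped FBS.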

The target is the same in assay [3]. Description: qHTS assay to identify small molecule antagonists of the progesterone receptor (PR) signaling pathway (AID 1346795; active means well fitted inhibition curve with a large enough effect in the signal ratio in the repeat runs, not every such curve was filed as active; the % refers to the signal ratio; further: potency means the concentration at half of the fitted maximal effect). In a few lines: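 Fluorescence intensity measured 2 hr after adding beta-lactamase FRET substrate to PR-UAS-bla HEK293T cells that had been co-treated 16 hr with compound and 1 nM R5020 (final concentration) in 2% charcoal-stripped FBS.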

Assay [4] is described as follows: qHTS assay to identify small molecule antagonists of the progesterone receptor (PR) signaling pathway - cell viability counter screen (AID 1346798). Further: series mostly up to about 92 µM; nearly all actives have a fitted effect of over 50% in size. In short, it runs like this:
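CellTiter-Glo luminescence; PR-UAS-bla HEK293T, 3,000 cells/well; compound + R5020, 16 hr, 37C/5% CO2; 30 min RT before read.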

Assay [5] is described as follows: qHTS assay to identify small molecule agonists of the progesterone receptor (PR) signaling pathway - cell viability counter screen (AID 1346799; calls by dose curve; further: nearly all actives have a fitted effect of over 45% in size). In short, it runs like this:
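In parallel with the beta-lactamase readout, cytotoxicity toward PR-UAS-bla HEK293T cells was measured by CellTiter-Glo luminescence following 16 hr compound incubation in 2% charcoal-stripped FBS medium.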

Assay [6] is described as follows: qHTS assay to identify small molecule antagonists of the TGF-beta/Smad signaling pathway - cell viability counter screen (AID 1346824). Further: nearly all actives have a fitted effect of over 50% in size. In short, it runs like this: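 SBE-bla HEK 293T cells, incubated overnight, then compound plus 0.25 ng/mL TGF-beta1 (stock added) for 5 hr at 37 C. Viability was read in the same wells by CellTiter-Glo luminescence after 30 min at room temperature.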

A short description of assay [7]: qHTS assay to identify small molecule agonists of the TGF-beta/Smad signaling pathway - cell viability counter screen (AID 1346829). Further: top concentration of the series differs between compounds; nearly all actives have a fitted effect of over 45% in size. In short, it runs like this: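 Same-well cytotoxicity: CellTiter-Glo added after the 2 hr room-temperature beta-lactamase substrate step, luminescence measured 30 min later; cells had 5 hr of compound at 37 C.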
The nature of assay [8]: qHTS assay to identify small molecule agonists of the TGF-beta/Smad signaling pathway (AID 1346859; active means well fitted activation curve with a large enough effect in the signal ratio in the repeat runs, not every such curve was filed as active; the % refers to the signal ratio; further: series mostly up to about 77 µM). In a few lines: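 After overnight seeding, SBE-bla HEK 293T cells are dosed with compounds in DMSO and kept 5 hr at 37 C, 5% CO2. LiveBLAzer-type FRET substrate is then applied for 2 hr at room temperature.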
Assay [9] has as its target Thyrotropin-releasing hormone receptor (Homo sapiens) (UniProt P34981). Description: qHTS assay to identify small molecule antagonists of the thyrotropin-releasing hormone receptor (TRHR) signaling pathway (AID 1346877; active means well fitted inhibition curve with a large enough effect in the repeat runs, not every such curve was filed as active; further: series mostly up to about 51 µM). In short, it runs like this: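 Cells (TRHR-HEK293) are plated and kept 18 h at 37 °C/5% CO2. A calcium-sensitive dye is added for 2 h, compound follows for 5 min at room temperature, and TRH is then given at 1 nM final.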

The target is the same in assay [10]. Description: qHTS assay to identify small molecule agonists of the thyrotropin-releasing hormone receptor (TRHR) signaling pathway (AID 1346891; calls by dose curve;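 further: HEK293 cells expressing TRHR with calcium dye readout; series mostly up to about 58 µM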). In short, it runs like this: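 Compounds were tested as agonists at 15 concentrations, in triplicate, on TRHR-Hek293 cells; calcium-sensitive dye fluorescence was recorded for 3 min following addition.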
The nature of assay [11]: Human pregnane X receptor (PXR) small molecule agonists, qHTS cell viability counter screen (AID 1346977). Further: nearly all actives have a fitted effect of over 50% in size. Further: potency means the concentration at half of the fitted maximal effect. In short, it runs like this:
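Viability counter screen: CellTiter-Fluor signal in PXR-Luc HepG2 cells, 24hr compound exposure, 37C, 5% CO2.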

A short description of assay [12]: Caspase-3/7 induction in HepG2 cells by small molecules, qHTS assay (AID 1346978). Further: nearly all actives have a fitted effect of over 15% in size. In short, it runs like this: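 Wild-type HepG2 cells, 2,000/well, settled 5 hr at 37 C and 5% CO2, then compound-treated for 17 hr; caspase-3/7 activity read by luminescent Caspase-Glo 3/7 after 30 min at room temperature.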
A short description of assay [13]: Caspase-3/7 induction in CHO-K1 cells by small molecules, qHTS cell viability counter screen (AID 1346979). Further: nearly all actives have a fitted effect of over 35% in size. Further: potency means the concentration at half of the fitted maximal effect. In short, it runs like this:
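Viability readout by fluorescence (CellTiter-Fluor) on wild-type CHO-K1 cells exposed for 16hr at 37C and 5% CO2 to compounds delivered in DMSO; reagent incubated 1hr before reading.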

Assay [14] can be described thus: Caspase-3/7 induction in CHO-K1 cells by small molecules, qHTS assay (AID 1346980). Further: nearly all actives have a fitted effect of over 15% in size. In short, it runs like this:
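Wild-type CHO-K1 cells exposed to compounds for 17hr at 37 C, 5% CO2. Caspase-3/7 activity then measured by Caspase-Glo 3/7 luminescence after 30min at room temperature.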

Assay [15] in a line: Caspase-3/7 induction in HepG2 cells by small molecules, qHTS cell viability counter screen (AID 1346981). Further: nearly all actives have a fitted effect of over 30% in size. Further: potency means the concentration at half of the fitted maximal effect. In short, it runs like this:
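Steps: seed 2,000 HepG2 cells per well; incubate 5 hr at 37 C; pin-add compounds in DMSO; incubate 16 hr; add CellTiter-Fluor; after 1 hr at 37 C and 5% CO2, read fluorescence.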

For assay [16], the target named is Nuclear receptor subfamily 1 group I member 2 (Homo sapiens) (UniProt O75469). Description: Human pregnane X receptor (PXR) small molecule agonists, qHTS assay (AID 1346982). Further: nearly all actives have a fitted effect of over 35% in size. Further: potency means the concentration at half of the fitted maximal effect. In short, it runs like this:
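Agonist mode qHTS: PXR-Luc HepG2 cells plated 5 hr before DMSO-dissolved compounds were pinned in, cultured 24 hr at 37 C, 5% CO2; ONE-Glo luminescence readout.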

Assay [17] has as its target Nuclear receptor subfamily 1 group I member 2 (Rattus norvegicus) (UniProt Q9R1A7). Description: Rat pregnane X receptor (rPXR) activation by small molecules, qHTS assay (AID 1346983). Further: nearly all actives have a fitted effect of over 20% in size. The note with it: rPXR luciferase reporter cells, One-Glo luminescence, 24 h; stronger effect = higher value. In a few lines: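 Cell-based rPXR activation assay: rPXR cells, 2,000 per well, rested 5hr at 37 C, then exposed to compounds in DMSO for 24 hr at 37 C. Luciferase activity read by One-Glo luminescence after 30 min at room temperature.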

Assay [18] concerns the target Nuclear receptor subfamily 1 group I member 2 (Homo sapiens) (UniProt O75469). Description: CYP3A4 induction through human pregnane X receptor (PXR) by small molecules, qHTS assay (AID 1346984). Further: nearly all actives have a fitted effect of over 40% in size. In a few lines:
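Steps: seed DPX-2 cells, 5 hr at 37C; pin-transfer compounds; 24 hr at 37C; add Luciferin-IPA (3uM final), 3 hr at 37C; add One-Glo, 30 min RT; read luminescence.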

The target is the same in assay [19]. Description: Human pregnane X receptor (PXR) activation by small molecules, qHTS assay (AID 1346985). Further: nearly all actives have a fitted effect of over 40% in size. Further: potency means the concentration at half of the fitted maximal effect. In short, it runs like this: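 DPX-2 cells (HepG2 co-transfected with a PXR response element and a CYP3A4-promoter luciferase construct) were seeded at 2,000 per well, rested 5 hr at 37C, then exposed to DMSO-dissolved compounds for 24 hr. Activation was read as luciferase luminescence.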

Assay [20] has as its target Acetylcholinesterase (Homo sapiens) (UniProt P22303). Description: Acetylcholinesterase (AChE) small molecule antagonists: colormetric cell-based qHTS assay (AID 1347395; calls by dose curve; further: nearly all actives have a fitted effect of over 30% in size; further: potency means the concentration at half of the fitted maximal effect). In short, it runs like this: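 Homogeneous whole-cell format. SH-SY5Y cells seeded overnight, dosed with compound (30 min, 37 C, 5% CO2), then given DTNB/acetylthiocholine cocktail for 90 min at 37 C; colorimetric signal.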
On the % scale 0 is the no-effect control and ±100 the full control effect.

Sequence of Thyrotropin-releasing hormone receptor (Homo sapiens) (P34981 whole entry, looked up): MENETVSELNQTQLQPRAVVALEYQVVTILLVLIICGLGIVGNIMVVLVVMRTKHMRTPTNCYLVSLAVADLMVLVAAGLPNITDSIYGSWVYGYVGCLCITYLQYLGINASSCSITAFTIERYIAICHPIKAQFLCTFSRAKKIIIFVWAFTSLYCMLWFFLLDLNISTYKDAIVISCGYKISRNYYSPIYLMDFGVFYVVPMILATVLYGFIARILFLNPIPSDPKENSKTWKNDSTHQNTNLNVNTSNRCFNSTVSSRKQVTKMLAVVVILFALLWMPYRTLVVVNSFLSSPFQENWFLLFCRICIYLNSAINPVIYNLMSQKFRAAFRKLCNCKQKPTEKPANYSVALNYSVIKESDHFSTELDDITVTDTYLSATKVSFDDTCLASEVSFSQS
Sequence of Nuclear receptor subfamily 1 group I member 2 (Rattus norvegicus) (Q9R1A7 whole entry, looked up): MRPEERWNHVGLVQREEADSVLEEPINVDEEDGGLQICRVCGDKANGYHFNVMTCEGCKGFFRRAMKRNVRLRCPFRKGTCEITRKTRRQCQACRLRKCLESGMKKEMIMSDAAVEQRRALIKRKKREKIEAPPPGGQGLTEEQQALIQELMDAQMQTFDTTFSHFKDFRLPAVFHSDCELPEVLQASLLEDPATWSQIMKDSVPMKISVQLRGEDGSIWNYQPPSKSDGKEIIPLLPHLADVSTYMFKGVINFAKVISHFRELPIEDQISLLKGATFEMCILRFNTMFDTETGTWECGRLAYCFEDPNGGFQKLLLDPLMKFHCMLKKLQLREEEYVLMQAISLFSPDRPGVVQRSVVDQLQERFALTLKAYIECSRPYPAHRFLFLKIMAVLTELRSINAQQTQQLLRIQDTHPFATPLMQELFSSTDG
Sequence of Acetylcholinesterase (Homo sapiens) (P22303 whole entry, looked up): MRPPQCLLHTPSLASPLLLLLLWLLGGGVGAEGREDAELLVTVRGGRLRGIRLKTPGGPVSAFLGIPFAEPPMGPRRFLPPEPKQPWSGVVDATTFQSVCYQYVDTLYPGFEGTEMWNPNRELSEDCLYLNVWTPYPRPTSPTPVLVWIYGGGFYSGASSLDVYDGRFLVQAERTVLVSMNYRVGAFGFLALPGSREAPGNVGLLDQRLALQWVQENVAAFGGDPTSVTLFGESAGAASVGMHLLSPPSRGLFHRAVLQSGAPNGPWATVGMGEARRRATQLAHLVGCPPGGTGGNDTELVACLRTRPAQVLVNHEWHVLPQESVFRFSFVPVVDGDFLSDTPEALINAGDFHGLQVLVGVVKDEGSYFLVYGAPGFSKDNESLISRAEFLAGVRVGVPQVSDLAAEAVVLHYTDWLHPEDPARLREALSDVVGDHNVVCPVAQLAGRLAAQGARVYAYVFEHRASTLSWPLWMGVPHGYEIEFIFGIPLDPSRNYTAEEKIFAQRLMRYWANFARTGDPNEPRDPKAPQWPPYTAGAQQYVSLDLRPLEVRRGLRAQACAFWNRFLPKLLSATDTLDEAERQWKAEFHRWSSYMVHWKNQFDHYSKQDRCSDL
Sequence of Progesterone receptor (Homo sapiens) (P06401 whole entry, looked up): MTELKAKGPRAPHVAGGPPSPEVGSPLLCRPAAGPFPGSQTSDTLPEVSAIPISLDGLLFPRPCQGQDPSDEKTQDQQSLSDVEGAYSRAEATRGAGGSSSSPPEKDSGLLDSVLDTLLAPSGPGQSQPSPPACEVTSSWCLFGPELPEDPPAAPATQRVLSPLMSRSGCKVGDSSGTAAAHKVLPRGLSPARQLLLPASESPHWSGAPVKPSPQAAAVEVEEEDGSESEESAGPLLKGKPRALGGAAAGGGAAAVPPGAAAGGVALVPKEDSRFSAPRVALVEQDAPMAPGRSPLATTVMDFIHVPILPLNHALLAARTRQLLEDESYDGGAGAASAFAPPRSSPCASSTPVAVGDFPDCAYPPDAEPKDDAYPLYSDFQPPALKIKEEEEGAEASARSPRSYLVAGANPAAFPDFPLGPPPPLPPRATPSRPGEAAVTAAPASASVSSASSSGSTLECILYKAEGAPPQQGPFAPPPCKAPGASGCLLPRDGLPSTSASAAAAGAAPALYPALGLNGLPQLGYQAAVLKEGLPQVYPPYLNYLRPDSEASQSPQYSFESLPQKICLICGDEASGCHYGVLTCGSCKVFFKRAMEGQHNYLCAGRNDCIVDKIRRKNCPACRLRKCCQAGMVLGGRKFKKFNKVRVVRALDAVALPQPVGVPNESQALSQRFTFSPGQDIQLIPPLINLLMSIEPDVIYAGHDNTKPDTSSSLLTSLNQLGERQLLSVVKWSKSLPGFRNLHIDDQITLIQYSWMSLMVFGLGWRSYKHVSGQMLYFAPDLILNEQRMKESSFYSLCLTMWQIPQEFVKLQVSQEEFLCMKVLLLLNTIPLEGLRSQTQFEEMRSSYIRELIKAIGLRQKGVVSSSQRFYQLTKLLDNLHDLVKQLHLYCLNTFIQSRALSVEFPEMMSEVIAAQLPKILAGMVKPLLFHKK
Sequence of Nuclear receptor subfamily 1 group I member 2 (Homo sapiens) (O75469 whole entry, looked up): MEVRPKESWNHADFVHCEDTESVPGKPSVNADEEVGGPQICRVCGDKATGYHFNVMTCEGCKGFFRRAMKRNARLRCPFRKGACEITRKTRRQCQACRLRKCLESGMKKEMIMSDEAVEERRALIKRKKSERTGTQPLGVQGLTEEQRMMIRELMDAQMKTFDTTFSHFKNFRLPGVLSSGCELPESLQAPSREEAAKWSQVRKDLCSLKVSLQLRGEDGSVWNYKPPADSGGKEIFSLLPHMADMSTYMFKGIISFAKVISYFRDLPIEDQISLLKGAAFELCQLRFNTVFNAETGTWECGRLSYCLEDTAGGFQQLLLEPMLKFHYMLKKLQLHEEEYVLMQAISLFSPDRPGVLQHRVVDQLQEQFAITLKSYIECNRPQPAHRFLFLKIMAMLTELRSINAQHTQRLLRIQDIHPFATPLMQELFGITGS

Take `CN1C[C@H](C(=O)N[C@]2(C)O[C@@]3(O)[C@@H]4CCCN4C(=O)[C@H](Cc4ccccc4)N3C2=O)C=C2c3cccc4[nH]cc(c34)C[C@H]21`: the Potency in assay [1] was 24.4 µM (active) and 20.2 µM (active); in [3], 48.8 µM (active) and inactive; in assay [11], 39.8 µM (active); in assay [13], 30.8 µM (active) and 18 µM (active); in assay [15] it was 30.8 µM (active) and 22.6 µM (active); in assay [16], 2.74 µM (active) and 4.03 µM (active). The Potency was 2.51 µM (active) in assay [19]; 1.01 µM (active) and 8.32 µM (active) in [20]. Further, the Potency result in assay [2], in assay [4], in assay [5], in [6], in assay [7] and in [9] was “inactive” throughout. Moreover, the Potency entry in [12] and in assay [14] was “inactive” each time. Besides, the call in assay [8], in assay [10] and in [18] was inactive. For the same molecule, the max activation in assay [17] is -2.24% (inactive).
For the molecule `C=CC(C)(CCC=C(C)C)OC(=O)c1ccccc1N` (centres undefined), the Potency result in assay [1], in [2], in assay [3], in [4], in assay [5] and in assay [6] was “inactive” each time. For the same molecule, the Potency entry in assay [7], in assay [9], in assay [11], in [12], in [13] and in [14] was “inactive” throughout. For the same molecule, in [15], the Potency entry was “inactive”. Further, the call in [8] and in assay [10] was inactive.
Regarding `O=C(N/N=C/c1ccc([N+](=O)[O-])o1)c1cc([N+](=O)[O-])cc([N+](=O)[O-])c1O`, the Potency in [1] is 21.1 µM (active); in [11], 21.1 µM (active); in assay [13] it was 23.7 µM (active); in assay [15], 13.3 µM (active). Moreover, the Potency result in [2], in [3], in [4], in assay [5], in [6] and in assay [7] was “inactive” each time. For the same molecule, the Potency result in assay [9], in assay [12], in assay [14], in [16], in assay [19] and in assay [20] was “inactive” in each case. Also, the result in [8], in [10] and in assay [18] was inactive. In addition, the max activation in [17] was 3.24% (inactive).
Turning to `CCN(C(C)=O)c1cccc(-c2ccnc3c(C#N)cnn23)c1`, the Potency result in assay [1], in [2], in assay [3], in assay [4], in [5] and in assay [6] was “inactive” in each case. Also, the Potency result in assay [7], in assay [9], in assay [11], in [12], in [13] and in assay [14] was “inactive” in each case. Also, the Potency result in assay [15], in assay [16], in assay [19] and in [20] was “inactive” in each case. In addition, the molecule was called inactive in assay [8], in [10] and in [18]. In addition, the max activation in assay [17] was -2.18% (inactive).
Take `Clc1ccc(Cl)c(Cl)c1`: the Potency result in [1], in assay [2], in assay [3], in assay [4], in assay [5] and in [6] was “inactive” throughout. Also, the Potency result in assay [7], in assay [9], in assay [11], in [12], in assay [13] and in assay [14] was “inactive” in each case. The Potency result in [15] was “inactive”. Further, the molecule was classed as inactive in assay [8] and in [10].
In the case of `CN1C(=O)CN=C(c2ccccc2)c2cc([N+](=O)[O-])ccc21`, the Potency result in assay [1], in [2], in [3], in [4], in assay [5] and in assay [6] was “inactive” throughout. The Potency result in assay [7], in [9], in [11], in assay [12], in assay [13] and in assay [14] was “inactive” throughout. In addition, the Potency result in [15], in assay [16] and in assay [20] was “inactive” each time. In addition, the call in assay [8], in [10] and in [18] was inactive. In assay [17], the max activation was 8.45% (inactive).
